KCNQ2 pot: potentiators of rat KCNQ2 potassium channel | B-score at 10 µM | CHO-K1 KCNQ2, FluxOR thallium flux fluorescence; active compounds read high | Potassium voltage-gated channel subfamily KQT member 2 (Rattus norvegicus), O88943 | AID 2239, 2010 | actives 0.54% (n = 310,000);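 active = fluorescence ratio B-score at least 3 SD of library B-scores, with initial fluorescence B-score within 3 of them, cut at about 5.3 in these data; same plate scores as AID 2156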;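 also: B-score of peak minus minimum over baseline fluorescence ratio after K+ and Tl+ stimulus; positive B-score means potentiation of KCNQ2 with more thallium influx and brighter signal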
KCNQ2 inh: rat KCNQ2 potassium channel inhibitors, primary screen, cell-based, CHO-K1, FluxOR thallium flux, B-score. Potassium voltage-gated channel subfamily KQT member 2 (Rattus norvegicus), O88943. 20 min; active compounds read low. B-score at 10 µM. actives 1.1% (n = 310,000). AID 2156, 2009;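 active = fluorescence ratio B-score at most minus 3 library SDs, with starting brightness B-score within 2 library SDs, cut at about -5.5 in these data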
Numbers without * were called inactive; i = inactive; · = not tested or not shown. Rows were chosen to be rich in hits. Some 1.6% of all compounds tested hit in one or more screens of this group.

SMILES	KCNQ2 pot	KCNQ2 inh
CN(CC(=O)Nc1c(Cl)cccc1Cl)C(=O)c1cc(-c2cccs2)nn1-c1ccccc1	·	i
COc1cccc(C(=O)Nc2nc(-c3ccccc3)c(-c3ccccc3)o2)c1	2.3	i
COc1cc(CC(=O)NCCCc2ccccc2)cc(OC)c1OC	0.32	i
COc1ccc(-c2nn(-c3ccccc3)cc2C(=O)NC2CCCCC2C)cc1 (stereo not given)	0.03	i
COc1cc(C(=O)OCC(=O)c2c[nH]c3ccccc23)ccc1OCC(=O)N1CCOCC1	·	i
Nc1nc(CSCCO)nc(Nc2ccccc2)n1	0.22	i
CCOC(=O)C1CCCN(C2=C(NS(=O)(=O)c3ccc(Br)cc3)C(=O)c3ccccc3C2=O)C1 (stereo not given)	-6.7	-6.7*
CCOC(=O)Cn1nnc2c(sc3nc4c(c(-c5ccccc5)c32)CCC4)c1=O	·	i
O=C1C(Cl)=C(N2CCC(C(=O)O)CC2)C(=O)c2ccccc21	·	i
CCOC(=O)CN1C(=O)C(C)(C)Oc2ccc(C(=O)Nc3ccccc3OC)cc21	-6.5	-6.5*
O=C(Nc1ccccc1N1CCN(C(=O)c2ccccc2)CC1)c1ccc(Cl)cc1	·	i
CCOC(=O)Cn1c(S(=O)(=O)Cc2ccccc2)nc2ccccc21	0.3	i
CCOc1cc(CNCCN2CCOCC2)ccc1OCc1ccccc1Cl	·	i
Cc1ccc(-c2nn(-c3ccccc3)cc2C(=O)O)o1	·	i
O=C(CSc1nnc(-c2ccc(Cl)cc2)n1Cc1ccco1)NCc1ccc2c(c1)OCO2	-5.9	-5.9*
CN(C)/C=C1/N=C(c2ccccc2)OC1=O	1.4	i
CCN(CC(=O)Nc1c(F)cccc1F)C(=O)c1cccnc1Sc1ccccc1	0.02	i
Cc1cccc(C(=O)Nc2ccc(C(=O)/C=C/c3ccncc3)cc2)c1	-6	-6*
Cc1cccc(N(C(=O)CNC(=O)c2cccs2)C(C(=O)NC2CCCC2)c2ccncc2)c1 (stereo not given)	·	i
COc1ccc(CN(C(=O)CSc2nnc(-c3c[nH]c4ccccc34)o2)c2ccc(F)cc2)cc1OC	-7	-7*
O=C(c1noc2c1CSc1ccccc1-2)N1CCN(c2ccc(Cl)cc2)CC1	-7	-7*
CC(C)CCn1nnnc1CN1CCN(C(c2ccccc2)c2ccccc2)CC1	-5.7	-5.7*
CCc1ccc(NC(=O)C(=O)NNC(=O)COc2cccc(OC)c2)cc1	6*	i
CC(C)(C)C1CCc2c(sc(NC(=O)c3cccs3)c2C(=O)N2CCCCC2)C1 (stereo not given)	-8.1	-8.1*
CC(C#Cc1c([C@@H](C)Oc2ccccc2)nnn1Cc1ccccc1)Oc1ccccc1 (stereo not given in full)	-6.3	-6.3*
SMILES	KCNQ2 pot	KCNQ2 inh
Fc1cccc(/C=N/Nc2cc(N3CCOCC3)ncn2)c1	0.63	i
CCCC[C@@H]1C[C@H]1[C@@H](NC(=O)c1cccs1)c1ccc(Cl)cc1	-8	-8*
CO/N=C(\Cn1ncc(NC2CCCCC2)c(Br)c1=O)c1ccc(Cl)cc1	-6.2	-6.2*
CCCn1c(=N)n(CC(O)COc2ccc(C)cc2)c2ccccc21 (stereo not given)	1.5	i
COc1cc(C(=O)OCC(C)=O)cc(NC(=O)c2ccco2)c1OC	·	i
Cc1cccc(COCC(Cc2ccccc2)N2CCN(C(=O)c3cccc(C)c3)CCC2=O)c1 (stereo not given)	-5.8	-5.8*
CCc1nnc2c(NCCc3ccccc3)nc3ccccc3n12	·	i
CC(Sc1nc2cc([N+](=O)[O-])ccc2n1-c1ccc(F)cc1)C(=O)NCc1ccc2c(c1)OCO2 (stereo not given)	-8	-8*
Cc1nc(N2CCN(c3ccccn3)CC2)c2c(C)c(C(=O)Nc3c(F)cc(F)cc3Br)sc2n1	·	i
COc1ccccc1OCC(=O)NC1CCCc2ccccc21 (stereo not given)	·	i
COc1cccc(-n2cc(C(=O)NC(C)C)c3ccccc3c2=O)c1	·	i
CCCC/C=C/C(NC(=O)CCc1ccccc1)c1ccccc1 (stereo not given)	·	i
CCOc1ccc(S(=O)(=O)NCCCn2ccnc2)cc1	·	i
CC(=O)N1N=C(c2ccccc2)CC1c1ccc(F)cc1 (stereo not given)	·	i
COc1ccc(CCN(C)Cc2nc(-c3cnccn3)no2)cc1OC	0.18	i
CCOC(=O)N/N=C(/C)c1cccc(-n2cnnn2)c1	·	i
COc1cccc(/C=C/C(=O)OCC(=O)NC(=O)NC2CCCCC2)c1	·	i
O=c1oc(-c2ccc(Br)cc2)nc2ccccc12	·	i

Screens as filed in PubChem.
